# According to PubChem BioAssay AID1159580 (chemical genetic matrix, 2015):
# The campaign covered roughly 5,500 compounds. About 2,000 (36%) were called active. Inconclusive results (about 18%) are left out. This is one part of the list. Unmarked numbers belong to inactive results. Rule as the data show it: active = normalized growth mostly below about 0.91 (no sharp cut-off); inconclusive = no clear call, values can overlap the other calls; inactive = mostly above about 0.92.
# Assay: chemical genetic growth profiling, strain panel (AID 1159580);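 also: tested at 20 µM; growth read once vehicle control cultures reached saturation at 30 °C; 1 = growth at the plate median or of vehicle wells; lower values mean less growth of the strain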
# Settings: S. cerevisiae deletion strains, growth OD
smiles,measurement,setting,value
CC(=O)O[C@H]1CC[C@@]2(C)C(=CCC3C2CC[C@]2(C)C(=O)CCC32)C1 (stereo partly drawn),normalized growth,"locus YAL013W, strain DEP1, stronger effect = lower value",0.775 (active)
same,normalized growth,"locus YAL021C, strain ccr4, stronger effect = lower value",0.877 (active)
same,normalized growth,"locus YAL026C, strain drs2, stronger effect = lower value",0.6 (active)
same,normalized growth,"locus YAL030W, strain snc1, stronger effect = lower value",1.02
same,normalized growth,"locus YBL061C, strain skt5, stronger effect = lower value",1.02
same,normalized growth,"locus YBR009C, strain hhf1, stronger effect = lower value",0.908
same,normalized growth,"locus YBR021W, strain FUR4, stronger effect = lower value",0.833 (active)
same,normalized growth,"locus YBR023C, strain chs3, stronger effect = lower value",0.961
same,normalized growth,"locus YBR171W, strain sec66, stronger effect = lower value",1.02
same,normalized growth,"locus YBR229C, strain ROT2, stronger effect = lower value",1
same,normalized growth,"locus YBR231C, strain swc5, stronger effect = lower value",1.04
same,normalized growth,"locus YBR279W, strain paf1, stronger effect = lower value",0.975
same,normalized growth,"locus YCL011C, strain gbp2, stronger effect = lower value",0.912
same,normalized growth,"locus YCL016C, strain dcc1, stronger effect = lower value",0.917
same,normalized growth,"locus YCL029C, strain bik1, stronger effect = lower value",0.895 (active)
same,normalized growth,"locus YCL069W, strain vba3, stronger effect = lower value",0.951
same,normalized growth,"locus YCR088W, strain abp1, stronger effect = lower value",1.05
same,normalized growth,"locus YDL005C, strain med2, stronger effect = lower value",1.02
same,normalized growth,"locus YDL035C, strain GPR1, stronger effect = lower value",0.686 (active)
same,normalized growth,"locus YDL040C, strain nat1, stronger effect = lower value",1.03
same,normalized growth,"locus YDL074C, strain BRE1, stronger effect = lower value",0.612 (active)
same,normalized growth,"locus YDL101C, strain DUN1, stronger effect = lower value",0.981
same,normalized growth,"locus YDL185W, strain tfp1, stronger effect = lower value",1.01
same,normalized growth,"locus YDL192W, strain arf1, stronger effect = lower value",1.01
same,normalized growth,"locus YDR001C, strain nth1, stronger effect = lower value",1.04
same,normalized growth,"locus YDR069C, strain doa4, stronger effect = lower value",1.02
same,normalized growth,"locus YDR101C, strain arx1, stronger effect = lower value",0.932
same,normalized growth,"locus YDR137W, strain rgp1, stronger effect = lower value",0.568 (active)
same,normalized growth,"locus YDR159W, strain sac3, stronger effect = lower value",1.01
same,normalized growth,"locus YDR162C, strain NBP2, stronger effect = lower value",0.596 (active)
same,normalized growth,"locus YDR195W, strain ref2",1.3 [resistant] (active)
same,normalized growth,"locus YDR297W, strain sur2, stronger effect = lower value",0.99
same,normalized growth,"locus YDR318W, strain mcm21, stronger effect = lower value",0.844 (active)
same,normalized growth,"locus YDR334W, strain swr1, stronger effect = lower value",1.06
same,normalized growth,"locus YDR335W, strain msn5, stronger effect = lower value",0.937
same,normalized growth,"locus YDR388W, stronger effect = lower value",1.02
same,normalized growth,"locus YDR392W, strain spt3, stronger effect = lower value",0.43 (active)
same,normalized growth,"locus YDR502C, strain sam2, stronger effect = lower value",0.843 (active)
same,normalized growth,"locus YEL003W, strain gim4, stronger effect = lower value",0.942
same,normalized growth,"locus YEL037C, strain rad23, stronger effect = lower value",0.994
same,normalized growth,"locus YEL061C, strain CIN8 (second series), stronger effect = lower value",1.02
same,normalized growth,"locus YEL061C, strain CIN8, stronger effect = lower value",0.928
same,normalized growth,"locus YER015W, strain faa2, stronger effect = lower value",0.948
same,normalized growth,"locus YER016W, strain bim1, stronger effect = lower value",1.02
same,normalized growth,"locus YER110C, stronger effect = lower value",1.03
same,normalized growth,"locus YER111C, strain swi4, stronger effect = lower value",1.03
same,normalized growth,"locus YER155C, strain BEM2 (second series), stronger effect = lower value",0.991
same,normalized growth,"locus YER155C, strain BEM2, stronger effect = lower value",0.752 (active)
same,normalized growth,"locus YER167W, strain BCK2, stronger effect = lower value",0.892 (active)
same,normalized growth,"locus YFR010W, strain ubp6, stronger effect = lower value",0.96
same,normalized growth,"locus YGL078C, strain dbp3, stronger effect = lower value",0.979
same,normalized growth,"locus YGL086W, strain mad1, stronger effect = lower value",0.884 (active)
same,normalized growth,"locus YGL167C, strain pmr1, stronger effect = lower value",1.02
same,normalized growth,"locus YGL173C, strain kem1, stronger effect = lower value",1
same,normalized growth,"locus YGL227W, strain vid30, stronger effect = lower value",1.04
same,normalized growth,"locus YGL240W, strain doc1, stronger effect = lower value",1.02
same,normalized growth,"locus YGL248W, strain PDE1, stronger effect = lower value",0.721 (active)
same,normalized growth,"locus YGL253W, strain hxk2, stronger effect = lower value",0.939
same,normalized growth,"locus YGR135W, strain pre9, stronger effect = lower value",0.884 (active)
same,normalized growth,"locus YGR229C, strain SMI1, stronger effect = lower value",0.813
same,normalized growth,"locus YGR252W, strain gcn5, stronger effect = lower value",0.81
same,normalized growth,"locus YHR013C, strain ard1, stronger effect = lower value",0.966
same,normalized growth,"locus YHR027C, strain rpn1, stronger effect = lower value",1.02
same,normalized growth,"locus YHR030C, strain SLT2, stronger effect = lower value",0.779 (active)
same,normalized growth,"locus YHR079C, strain IRE1 (second series), stronger effect = lower value",0.962
same,normalized growth,"locus YHR094C, strain hxt1, stronger effect = lower value",1.04
same,normalized growth,"locus YHR129C, strain ARP1, stronger effect = lower value",0.788 (active)
same,normalized growth,"locus YHR142W, strain chs7, stronger effect = lower value",0.877
same,normalized growth,"locus YHR200W, strain rpn10, stronger effect = lower value",0.961
same,normalized growth,"locus YIL066C, strain RNR3, stronger effect = lower value",0.812 (active)
same,normalized growth,"locus YIL073C, strain SPO22, stronger effect = lower value",0.679
same,normalized growth,"locus YIL125W, strain kgd1, stronger effect = lower value",1
same,normalized growth,"locus YIR030C, strain dcg1, stronger effect = lower value",1.02
same,normalized growth,"locus YJL092W, strain hpr5, stronger effect = lower value",1
same,normalized growth,"locus YJL095W, strain BCK1 (second series), stronger effect = lower value",1.01
same,normalized growth,"locus YJL095W, strain BCK1, stronger effect = lower value",0.433 (active)
same,normalized growth,"locus YJL115W, strain asf1, stronger effect = lower value",1.05
same,normalized growth,"locus YJL129C, strain trk1, stronger effect = lower value",0.939
same,normalized growth,"locus YJL134W, strain LCB3, stronger effect = lower value",1.02
same,normalized growth,"locus YJL154C, strain vps35, stronger effect = lower value",1.03
same,normalized growth,"locus YJL164C, strain tpk1, stronger effect = lower value",0.906 (active)
same,normalized growth,"locus YJL166W, strain qcr8, stronger effect = lower value",0.903
same,normalized growth,"locus YJL168C, strain set2, stronger effect = lower value",1.02
same,normalized growth,"locus YJL187C, strain SWE1 (second series), stronger effect = lower value",0.887
same,normalized growth,"locus YJR043C, strain POL32, stronger effect = lower value",0.857
same,normalized growth,"locus YJR075W, strain HOC1, stronger effect = lower value",0.887
same,normalized growth,"locus YKL009W, strain mrt4, stronger effect = lower value",0.938
same,normalized growth,"locus YKL068W, stronger effect = lower value",1.03
same,normalized growth,"locus YKL085W, strain MDH1 (second series), stronger effect = lower value",0.964
same,normalized growth,"locus YKL085W, strain MDH1, stronger effect = lower value",0.964
same,normalized growth,"locus YKL160W, strain elf1, stronger effect = lower value",0.906
same,normalized growth,"locus YKL190W, strain CNB1, stronger effect = lower value",0.945
same,normalized growth,"locus YKR001C, strain vps1, stronger effect = lower value",0.961
same,normalized growth,"locus YKR026C, strain gcn3, stronger effect = lower value",1.05
same,normalized growth,"locus YKR091W, strain srl3, stronger effect = lower value",1.03
same,normalized growth,"locus YLL001W, strain dnm1, stronger effect = lower value",0.918
same,normalized growth,"locus YLL026W, stronger effect = lower value",1.02
same,normalized growth,"locus YLL041C, strain sdh2, stronger effect = lower value",1.03
same,normalized growth,"locus YLR027C, strain aat2, stronger effect = lower value",0.954
same,normalized growth,"locus YLR039C, strain RIC1, stronger effect = lower value",0.403 (active)
same,normalized growth,"locus YLR058C, strain SHM2, stronger effect = lower value",0.892
same,normalized growth,"locus YLR102C, strain apc9, stronger effect = lower value",1.04
same,normalized growth,"locus YLR221C, strain rsa3, stronger effect = lower value",0.966
same,normalized growth,"locus YLR258W, strain gsy2, stronger effect = lower value",0.952
same,normalized growth,"locus YLR262C, strain YPT6 (second series), stronger effect = lower value",0.514 (active)
same,normalized growth,"locus YLR262C, strain YPT6, stronger effect = lower value",0.413 (active)
same,normalized growth,"locus YLR268W, strain sec22, stronger effect = lower value",0.887
same,normalized growth,"locus YLR320W, strain mms22, stronger effect = lower value",0.846 (active)
same,normalized growth,"locus YLR330W, strain CHS5, stronger effect = lower value",0.814 (active)
same,normalized growth,"locus YLR342W, strain FKS1 (second series), stronger effect = lower value",0.742 (active)
same,normalized growth,"locus YLR342W, strain FKS1, stronger effect = lower value",0.976
same,normalized growth,"locus YLR357W, strain rsc2, stronger effect = lower value",1.1
same,normalized growth,"locus YLR370C, strain arc18, stronger effect = lower value",1.01
same,normalized growth,"locus YLR371W, strain rom2, stronger effect = lower value",1.02
same,normalized growth,"locus YLR384C, strain iki3, stronger effect = lower value",1.03
same,normalized growth,"locus YLR418C, strain cdc73, stronger effect = lower value",0.698 (active)
same,normalized growth,"locus YML016C, strain PPZ1, stronger effect = lower value",0.947
same,normalized growth,"locus YML032C, strain rad52, stronger effect = lower value",0.866 (active)
same,normalized growth,"locus YML120C, strain ndi1, stronger effect = lower value",0.928
same,normalized growth,"locus YML124C, strain tub3, stronger effect = lower value",1.03
same,normalized growth,"locus YMR058W, strain fet3, stronger effect = lower value",0.988
same,normalized growth,"locus YMR078C, strain ctf18, stronger effect = lower value",1.01
same,normalized growth,"locus YMR125W, strain sto1, stronger effect = lower value",1.05
same,normalized growth,"locus YMR129W, stronger effect = lower value",1.03
same,normalized growth,"locus YMR205C, strain PFK2, stronger effect = lower value",0.876
same,normalized growth,"locus YMR223W, strain ubp8, stronger effect = lower value",0.878 (active)
same,normalized growth,"locus YMR231W, strain pep5, stronger effect = lower value",1.01
same,normalized growth,"locus YMR263W, strain SAP30, stronger effect = lower value",0.943
same,normalized growth,"locus YMR307W, strain GAS1, stronger effect = lower value",0.865
same,normalized growth,"locus YNL067W, strain RPL9B, stronger effect = lower value",0.887
same,normalized growth,"locus YNL071W, strain lat1, stronger effect = lower value",0.758 (active)
same,normalized growth,"locus YNL209W, strain ssb2, stronger effect = lower value",0.942
same,normalized growth,"locus YNL233W, strain BNI4, stronger effect = lower value",0.724 (active)
same,normalized growth,"locus YNL248C, strain rpa49, stronger effect = lower value",0.98
same,normalized growth,"locus YNL250W, strain rad50, stronger effect = lower value",0.914
same,normalized growth,"locus YNL271C, strain bni1, stronger effect = lower value",0.965
same,normalized growth,"locus YNL298W, strain CLA4, stronger effect = lower value",0.859 (active)
same,normalized growth,"locus YNL307C, strain MCK1, stronger effect = lower value",0.516 (active)
same,normalized growth,"locus YNL322C, strain KRE1 (second series), stronger effect = lower value",1.04
same,normalized growth,"locus YNR049C, strain mso1, stronger effect = lower value",1.04
same,normalized growth,"locus YNR052C, strain pop2, stronger effect = lower value",0.85 (active)
same,normalized growth,"locus YOL012C, strain htz1",1.72
same,normalized growth,"locus YOL147C, strain pex11, stronger effect = lower value",0.92 (active)
same,normalized growth,"locus YOR001W, strain rrp6, stronger effect = lower value",0.969
same,normalized growth,"locus YOR061W, strain CKA2, stronger effect = lower value",0.89
same,normalized growth,"locus YOR069W, strain VPS5, stronger effect = lower value",0.988
same,normalized growth,"locus YOR070C, strain gyp1, stronger effect = lower value",0.937
same,normalized growth,"locus YOR080W, strain dia2, stronger effect = lower value",1
same,normalized growth,"locus YOR083W, strain WHI5, stronger effect = lower value",0.903
same,normalized growth,"locus YOR106W, strain vam3, stronger effect = lower value",0.883
same,normalized growth,"locus YOR136W, strain idh2, stronger effect = lower value",0.95
same,normalized growth,"locus YOR144C, strain elg1, stronger effect = lower value",0.989
same,normalized growth,"locus YOR184W, strain ser1, stronger effect = lower value",0.477 (active)
same,normalized growth,"locus YOR265W, strain rbl2, stronger effect = lower value",0.973
same,normalized growth,"locus YOR270C, strain vph1, stronger effect = lower value",1.05
same,normalized growth,"locus YOR290C, strain snf2, stronger effect = lower value",0.881
same,normalized growth,"locus YOR316C, strain cot1, stronger effect = lower value",1.02
same,normalized growth,"locus YPL051W, strain arl3, stronger effect = lower value",0.953
same,normalized growth,"locus YPL055C, strain LGE1, stronger effect = lower value",0.594 (active)
same,normalized growth,"locus YPL078C, strain atp4, stronger effect = lower value",0.891 (active)
same,normalized growth,"locus YPL106C, strain sse1, stronger effect = lower value",1.22 [resistant] (active)
same,normalized growth,"locus YPL240C, strain hsp82, stronger effect = lower value",0.983
same,normalized growth,"locus YPL241C, strain CIN2, stronger effect = lower value",1
same,normalized growth,"locus YPR119W, strain clb2, stronger effect = lower value",1.04
same,normalized growth,"locus YPR141C, strain kar3, stronger effect = lower value",1.04
same,normalized growth,"locus YPR163C, strain tif3, stronger effect = lower value",0.941
same,normalized growth,"locus YPR167C, strain met16, stronger effect = lower value",0.97
same,normalized growth,"strain wtn01, stronger effect = lower value",0.848 (active)
